Experimental data taken from PMC4336329 (PLoS ONE, 2015).
Among all 310,000 compounds or so, about 2,200 (0.71%) showed an effect of 50% or more. Effects have a minus sign here. The sample holds strong results, similar compounds and a random draw of the others, so the mix is not that of the screen.

The molecules below were run against human ether-à-go-go-related gene (hERG) potassium channel (human, UniProt Q12809) (assay: primary screen, population patch clamp on CHO cells stably expressing hERG; higher = less effect of the substance).
human ether-à-go-go-related gene (hERG) potassium channel, sequence (Q12809 whole entry, looked up): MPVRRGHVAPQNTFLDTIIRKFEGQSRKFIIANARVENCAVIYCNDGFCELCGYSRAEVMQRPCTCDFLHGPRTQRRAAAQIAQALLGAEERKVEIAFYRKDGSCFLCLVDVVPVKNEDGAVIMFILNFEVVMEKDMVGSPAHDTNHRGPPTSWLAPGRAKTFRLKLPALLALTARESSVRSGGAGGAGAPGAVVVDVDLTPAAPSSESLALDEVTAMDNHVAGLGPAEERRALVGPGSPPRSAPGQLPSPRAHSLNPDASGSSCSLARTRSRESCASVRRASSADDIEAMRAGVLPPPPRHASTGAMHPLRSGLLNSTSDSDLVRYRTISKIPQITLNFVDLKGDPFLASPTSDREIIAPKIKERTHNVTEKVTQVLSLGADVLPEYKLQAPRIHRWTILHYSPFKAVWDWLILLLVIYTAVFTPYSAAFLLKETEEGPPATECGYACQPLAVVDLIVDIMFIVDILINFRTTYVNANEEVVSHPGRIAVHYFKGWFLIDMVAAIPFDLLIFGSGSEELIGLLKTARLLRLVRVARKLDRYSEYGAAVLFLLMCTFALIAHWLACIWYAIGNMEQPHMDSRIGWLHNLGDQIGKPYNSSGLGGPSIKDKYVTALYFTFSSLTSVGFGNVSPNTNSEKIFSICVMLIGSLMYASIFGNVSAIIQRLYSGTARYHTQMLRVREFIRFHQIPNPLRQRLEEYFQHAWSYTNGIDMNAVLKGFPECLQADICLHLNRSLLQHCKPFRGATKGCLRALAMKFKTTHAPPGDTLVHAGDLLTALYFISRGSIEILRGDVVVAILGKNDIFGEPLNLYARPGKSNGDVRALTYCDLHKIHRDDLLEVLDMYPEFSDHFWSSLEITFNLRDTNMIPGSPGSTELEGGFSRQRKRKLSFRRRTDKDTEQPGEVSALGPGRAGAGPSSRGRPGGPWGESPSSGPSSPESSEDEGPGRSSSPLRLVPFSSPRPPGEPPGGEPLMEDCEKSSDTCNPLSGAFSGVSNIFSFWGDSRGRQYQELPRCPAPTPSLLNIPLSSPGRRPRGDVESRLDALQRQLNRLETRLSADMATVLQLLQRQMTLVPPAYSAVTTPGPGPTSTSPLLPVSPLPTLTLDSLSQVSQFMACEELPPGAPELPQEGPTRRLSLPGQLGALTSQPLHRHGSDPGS

SMILES	hERG current change (%, negative = inhibition) at 1uM
CCC1CCCCN1CC(=O)c1c(C)[nH]c2ccc(OC)cc12 (centres unmarked)	-5.25%
CN1CCN(c2nc(-c3ccccc3Cl)nc3ccccc23)CC1	-19.8%
CN1CCC(CO)(Cc2ccccc2)CC1	4.74%
CCN(c1cccc(C)c1)S(=O)(=O)c1ccc(-c2ccc(=O)[nH]n2)o1	12.8%
Cc1sc(-c2ccccn2)nc1OC(=O)c1ccc(F)cc1F	16.2%
CC(=O)Nc1ccc(CN2CCCC(C(=O)c3cccc(C(F)(F)F)c3)C2)cc1 (centres unmarked)	7.86%
O=C(CSc1nn(-c2ccc(F)cc2)c(=S)s1)NCC1CCCO1 (centres unmarked)	-2.14%
Cn1c(NCCc2ccccc2)cc(=O)n(C)c1=O	11.8%
Cc1ccc2nc3c(cc(C(N)=S)c(=N)n3CCCOC(C)C)c(=O)n2c1	-65.1%
O=C(C/C(=N\NC(=O)c1ccccc1Br)C(F)(F)F)c1cccs1	3.65%
CCC(C)N(CCNC(=O)CC1Oc2ccccc2NC1=O)C1CCCCC1 (centres unmarked)	-35.6%
CC(C)CCCN1C(N(C)C)=NC[C@@H]1Cc1ccccc1	-2.29%
CCOC(=O)C1CCCN(C(=O)c2cc(-c3ccc(C)cc3)on2)C1 (centres unmarked)	-59.7%
O=C(c1ccc(F)cc1)C1CCN(Cc2cn[nH]c2-c2ccccc2)CC1	-84.2%
COc1ccc(C)cc1NC(=O)CCN1CCN(C/C=C/c2ccccc2)CC1	-70.9%
CCN1CCCC1CNC(=O)c1cc2cc(OC)c(OC)cc2[nH]1 (centres unmarked)	16.2%
Cc1ccccc1N/N=C1\CCCNC1=O	6.51%
Cc1ccc(Cc2ccc(C(=O)NNC(N)=S)o2)cc1	3.74%
O=C(Nc1ccccc1)OCCOc1ccc(Br)cc1	11.2%
OCC1(Cc2ccccc2F)CCCN(CCc2ccccc2)C1 (centres unmarked)	-30.5%
COc1cc([N+](=O)[O-])ccc1NC(=S)NCc1ccccn1	8.38%
CSc1ncc(Sc2ccccc2)c(C(=O)O)n1	10.3%
CCn1nnc2cc(C(=O)Nc3cc(OC)cc(OC)c3)ccc21	19.3%

SMILES	hERG current change (%, negative = inhibition) at 1uM
OCCC1CN(Cc2cccc3nonc23)CCN1Cc1ccsc1 (centres unmarked)	-15.7%
Cc1cccn2c(=O)c3cc(C(=O)NC4CCCC4)c(=N)n(CCc4ccccc4)c3nc12	-33.8%
O=C(c1ccc([N+](=O)[O-])cc1)N1CCN(Cc2ccccc2)CC1	-28.7%
Cn1ccc(NC(=O)c2ccc(Cl)cc2)n1	11%
O=C(CSc1nc2ccccc2c(=O)n1CC1CCCO1)NCCc1ccccc1 (centres unmarked)	19.6%
COc1cc(NC(=O)C/C(C)=N/NC(=O)C(=O)NC2CCCCC2)c(OC)cc1Cl	-66.8%
CCOc1ccc(NC(=O)CN(C)C(=O)c2ccc(COc3ccccc3)cc2)cc1OCC	4.94%
COc1ccc(N2CCN(C(=O)c3ccc(C)c(NC(=O)c4ccco4)c3)CC2)cc1	-53.7%
O=C(CSc1ccc2nnc(-c3ccncc3)n2n1)Nc1ccc2c(c1)OCO2	13.8%
CCCCN(C(=O)CSc1nn(-c2ccc(F)cc2)c(=S)s1)c1c(N)n(CCCC)c(=O)[nH]c1=O	8.15%
O=C(Oc1cccc2cccnc12)c1cccc(N2C(=O)C3C4CCC(C4)C3C2=O)c1 (centres unmarked)	3.55%
C[C@@H](C(=O)NC1CCN(Cc2ccccc2)CC1)N1C(=O)N2CCc3c([nH]c4ccccc34)[C@@]2(C)C1=O	-62.1%
c1ccc(CSc2nnc3ccc(-c4ccncc4)nn23)cc1	-12%
CCOC(=O)c1ccc(NC(=S)N(CCCN(CC)CC)Cc2ccco2)cc1	-57.9%
O=C(CN(C(=O)C1COc2ccccc2O1)c1ccccc1)NCC1CCCO1 (centres unmarked)	-9.34%
CSc1ccccc1C(=O)N1CCC2(CC1)CC(=O)c1ccccc1O2	-27.2%
CC1(C)Cc2c(cnn2-c2ccc(F)cc2)C(NC(=O)CCn2cncn2)C1 (centres unmarked)	-40.7%
COc1cc(C(=O)N2CCN(C3CCCCC3)CC2)cc(OC)c1OC.O=C(O)C(=O)O	14.5%
O=C(NCCO)/C(=C/c1ccc(Br)cc1)NC(=O)c1cccs1	-8.3%
CC1CCN(CCc2nc3cc(NC(=O)COc4ccc(Cl)cc4)ccc3n2C)CC1	-60.7%
Cc1ccc(-c2nc(CN3CCCC(C(=O)N4CCOCC4)C3)c(C)o2)cc1 (centres unmarked)	-9.44%
CC(C)CC(=O)N1CCC(N(CCc2ccccc2)Cc2ccccc2)CC1.O=C(O)C(=O)O	7.09%
COc1ccc(Cl)cc1N(C)C(=O)CCNC(=O)Cn1cnc2ccccc2c1=O	11.2%

SMILES	hERG current change (%, negative = inhibition) at 1uM
Cl.O=C(c1ccco1)N1CCN(CCCCOc2ccc(F)cc2)CC1	-74.8%
CCOC(=O)C1CCN(C(=O)C2CCN(c3nc4ccc(OC)cc4s3)CC2)CC1	-53.4%
Cc1ccc(Oc2cc(C#N)c(C#N)cc2-n2nnc3ccccc32)cc1C	7.63%
Cn1cccc1/C=N/N1CCN(Cc2ccc(Cl)cc2)CC1	3.9%
COc1ccc(NC2CCCN(C(=O)c3cccs3)C2)cc1 (centres unmarked)	12.5%
CC(C)CCNC(=O)c1cc(-c2cccs2)nc2ccccc12	2.51%
CCCN1CCC(=O)N([C@H](CO)Cc2ccccc2)CC1	6.98%
Cc1ccc(CN2CCC(c3nc4ccc(Cl)cc4[nH]3)CC2)cc1	-91.8%
CCOC(=O)C1CCN(C(=O)CCc2c(C)nc3cc(-c4ccccc4)nn3c2C)CC1	-62%
Cc1ccc(/C=N\NC(=O)CCc2n[nH]c(=O)[nH]c2=O)o1	10.9%
CC1CC(C)CN(C(=O)c2cc3cc(Br)cc(Br)c3o2)C1 (centres unmarked)	11.6%
Cc1sc2nc(NCCO)[nH]c(=O)c2c1C	14.6%
COc1ccc(CCN(C)CC(O)COC(c2ccc(F)cc2)c2ccc(F)cc2)cc1OC (centres unmarked)	-79.9%
O=C(NCCN1CCOCC1)c1cccc(Cl)c1	2.76%
CCN1CCCC1Cn1cnc2c([nH]c3cccc(Cl)c32)c1=O (centres unmarked)	-38.7%
CCn1c2nc(SCCN3CCOCC3)nnc2c2cc(C)cc(C)c21	-69.2%
CCOC(=O)C(Cc1ccccc1)(NC(C)=O)C(=O)OCC	14.4%
c1ccc([C@H]2CN3C(=N2)Sc2ccccc23)cc1	11%
O=C(OCC(=O)N1CCOCC1)c1ccccc1O	13.6%
O=[N+]([O-])c1ccc(N2CCN(Cc3ccc4c(c3)OCO4)CC2)nc1	-29.2%
COc1ccc(NC(=O)CN2CCN(CC(=O)Nc3ccccc3Cl)CC2)c(OC)c1	-48%
COc1ccc(/C=C/CN2CCN(Cc3ccc(F)cc3)C(CCO)C2)cc1 (centres unmarked)	-3.48%
CNC(=S)NNC(=O)c1cccc(N(C)C)c1	2.36%

SMILES	hERG current change (%, negative = inhibition) at 1uM
COc1ccc(Nc2nnc(Cc3ccccc3)c(=O)[nH]2)c(OC)c1	8.03%
Cc1[nH]c2ccccc2c1C(=O)CN1CCN(C/C=C/c2ccccc2)CC1	-50.4%
CCOc1ccc(CN2CCN(Cc3cccc4nonc34)CC2CCO)cc1 (centres unmarked)	-84.6%
O=C(O)c1ccc(S(=O)(=O)N2CCC3(CC2)CC(=O)c2ccccc2O3)cc1	10.5%
COc1ccc(OC)c(/C=N/NC(=O)C(=O)N2CCCC2)c1	1.25%
CCOc1cccc2sc(N(CCCN(C)C)C(=O)c3ccc(S(=O)(=O)N(C)Cc4ccccc4)cc3)nc12.Cl	-1.82%
CC1=[N+]([O-])C2(N)CCc3nonc3C2(O)C1 (centres unmarked)	6.29%
COc1ccc(C(=O)N2CCN(c3ccc(F)cc3)CC2)cc1S(=O)(=O)NC1CC1	-17.3%
COCCN(CC1CCCN(C2Cc3ccccc3C2)C1)C(=O)CCSC (centres unmarked)	-4.27%
Cc1cc2oc(=O)cc(CN3CCN(Cc4ccc5c(c4)OCO5)CC3)c2cc1C	0.724%
O=C(Nc1ccc(C(=O)N2CCOCC2)cc1)c1cccs1	20.3%
Cc1cc(C)n(-c2nc(-c3ccccc3)cs2)n1	1.91%
COC(=O)c1scc(C)c1S(=O)(=O)Nc1ccc(C)cc1	12.7%
COc1ccc(CCNC(=O)CC2Nc3ccccc3NC2=O)cc1OC (centres unmarked)	12.7%
COc1cc(C(=S)N2CCC(Cc3ccccc3)CC2)ccc1OCC(N)=O	3.73%
CN(C)c1cccc(C(=O)Nc2nc3ccccc3[nH]2)c1	14.7%
C/C=C(\C)C(=O)NCCN1C2=NC[C@H](C)N2C[C@@H]1Cc1ccc(OC)cc1	7.75%
CCOC(=O)CSc1nc2ccccc2c(=O)n1Cc1ccco1	0.785%
Cc1csc(NC(=O)C2=NN(c3ccccc3)C(=O)CC2)n1	9.03%
CCOC(=O)N1CCN(CC(=O)Nc2ccc(OC)cc2)CC1	9.1%
